Test results reported in PubChem BioAssay (Tox21).
Results filed as inconclusive are left out. Active and inactive are the calls of the source. Unless noted, calls come from the whole dose curve; as a rule, active = well fitted curve in the direction sought with a large enough effect in the repeat runs; inconclusive = weak or mixed curves; inactive = no such curve, though single readings can be large; an effect the other way counts as inactive or inconclusive.

Columns and labels:
[1] = qHTS assay to test for compound auto fluorescence at 535 nm (green) in HEK293 cells (AID 720680)
[2] = qHTS assay to test for compound auto fluorescence at 460 nm (blue) in HEK293 cell free culture (AID 720681)
How it was run: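 Compounds were added to cell-free DMEM with 10% FBS and fluorescence read directly. The blue channel used 405 nm excitation and 460 nm emission, with triamterene as the reference fluorophore.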

[3] = qHTS assay to test for compound auto fluorescence at 535 nm (green) in HEK293 cell free culture (AID 720682)
How it was run: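 Fluorescein serves as the green reference fluorophore; each compound's intrinsic emission at 535 nm (excitation 485 nm) is reported as an equivalent amount of that dye, measured in serum-containing DMEM without cells.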

[4] = qHTS assay to test for compound auto fluorescence at 590 nm (red) in HEK293 cell free culture (AID 720683)
How it was run: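 Cell-free wells of DMEM with 10% FBS received compound, and intrinsic fluorescence was read at excitation/emission 540/590 nm. Values expressed as equivalence to Rose Bengal sodium.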

[5] = qHTS assay to test for compound auto fluorescence at 590 nm (red) in HepG2 cell free culture (AID 720684)
How it was run: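 Compound was pinned into wells holding MEM with 10% FBS and no cells, and red fluorescence was read at Ex/Em 540/590 nm. Signal is expressed as auto fluorescence equivalency relative to Rose Bengal sodium.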

[6] = qHTS assay to test for compound auto fluorescence at 460 nm (blue) in HepG2 cell free culture (AID 720685)
How it was run: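 Compound (23 nL) or DMSO pinned into cell-free MEM with 10% FBS; blue fluorescence read at 405/460 nm excitation/emission, expressed as auto-fluorescence equivalency to triamterene.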

[7] = qHTS assay to test for compound auto fluorescence at 535 nm (green) in HepG2 cell free culture (AID 720686)
[8] = qHTS assay to test for compound auto fluorescence at 460 nm (blue) in HepG2 cells (AID 720687)
How it was run: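 HepG2 cells in MEM with 10% FBS, attached overnight at 37 C, were exposed to compound or DMSO for 1 hr at 37 C, 5% CO2. Blue fluorescence was read at 405/460 nm, with triamterene as reference fluorophore.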

[9] = biological target: Glucocorticoid receptor (Homo sapiens) (UniProt P04150); test: qHTS assay to identify small molecule antagonists of the glucocorticoid receptor (GR) signaling pathway (AID 720692; active = well fitted inhibition curve with a large enough effect in the signal ratio in the repeat runs, not every such curve was filed as active; the % refers to the signal ratio)
Sequence of Glucocorticoid receptor (Homo sapiens) (P04150 whole entry, looked up): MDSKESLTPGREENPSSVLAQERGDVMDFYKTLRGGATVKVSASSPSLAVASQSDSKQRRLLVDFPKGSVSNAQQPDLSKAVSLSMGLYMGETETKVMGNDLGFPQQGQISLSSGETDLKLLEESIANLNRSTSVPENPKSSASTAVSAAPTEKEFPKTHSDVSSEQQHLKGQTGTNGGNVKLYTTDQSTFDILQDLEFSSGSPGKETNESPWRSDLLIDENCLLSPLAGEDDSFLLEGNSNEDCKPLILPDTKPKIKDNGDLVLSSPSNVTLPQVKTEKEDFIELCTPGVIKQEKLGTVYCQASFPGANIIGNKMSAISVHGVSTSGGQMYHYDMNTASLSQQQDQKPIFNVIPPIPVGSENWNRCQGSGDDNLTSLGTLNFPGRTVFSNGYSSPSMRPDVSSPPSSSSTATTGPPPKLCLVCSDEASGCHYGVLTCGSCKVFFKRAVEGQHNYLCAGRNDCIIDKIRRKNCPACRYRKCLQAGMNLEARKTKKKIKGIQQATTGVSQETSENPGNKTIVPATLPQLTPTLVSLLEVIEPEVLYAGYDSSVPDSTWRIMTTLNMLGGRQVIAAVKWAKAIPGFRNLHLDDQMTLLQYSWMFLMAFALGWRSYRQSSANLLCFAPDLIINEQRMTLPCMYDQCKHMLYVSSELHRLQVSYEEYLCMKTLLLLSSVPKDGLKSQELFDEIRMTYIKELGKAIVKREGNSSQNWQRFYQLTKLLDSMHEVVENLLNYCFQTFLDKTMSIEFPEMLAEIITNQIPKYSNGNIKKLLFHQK
How it was run: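 Dexamethasone (5 nM final) stimulated a stably integrated GRE-beta-lactamase reporter in HeLa cells during 18 h co-incubation with compounds; signal was quantified as fluorescence intensity of B/G FRET substrate after 2 h.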

[10] = qHTS assay to identify small molecule antagonists of the glucocorticoid receptor (GR) signaling pathway - cell viability counter screen (AID 720693); note: nearly all actives have a fitted effect of over 55% in size
[11] = qHTS assay for identifying genotoxic compounds that show differential cytotoxicity against isogenic chicken DT40 cell lines with known DNA damage response pathways - wild type cell line (AID 743012); note: nearly all actives have a fitted effect of over 60% in size
How it was run: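 Using parental DT40 (300 cells/well), compounds delivered in DMSO incubate 40 h at 37 C/5% CO2. CellTiter-Glo reagent then stands 30 min at room temperature, and luminescence gives cell viability.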

[12] = qHTS assay for identifying genotoxic compounds that show differential cytotoxicity against isogenic chicken DT40 cell lines with known DNA damage response pathways - Rev3 mutant cell line (AID 743014); note: nearly all actives have a fitted effect of over 55% in size
[13] = qHTS assay for identifying genotoxic compounds that show differential cytotoxicity against isogenic chicken DT40 cell lines with known DNA damage response pathways - Rad54/Ku70 mutant cell line (AID 743015); note: nearly all actives have a fitted effect of over 60% in size
[14] = qHTS assay to identify small molecule antagonists of the androgen receptor (AR) signaling pathway - cell viability counter screen (AID 743033; note: nearly all actives have a fitted effect of over 45% in size)
[15] = qHTS assay to identify small molecule antagonists of the androgen receptor (AR) signaling pathway using the MDA cell line - cell viability counter screen (AID 743041; note: nearly all actives have a fitted effect of over 45% in size)
How it was run: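 MDA-kb2 AR-luc cells (MMTV-luciferase, AR/GR responsive) treated with compounds plus R1881 agonist for 16 h at 37C. CellTiter-Fluor added at 15.5 h; fluorescence read after 30 min in the same wells.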

[16] = biological target: Glucocorticoid receptor (Homo sapiens) (UniProt P04150); test: qHTS assay to identify small molecule agonists of the glucocorticoid receptor (GR) signaling pathway (AID 720691; active = well fitted activation curve with a large enough effect in the signal ratio in the repeat runs, not every such curve was filed as active; the % refers to the signal ratio)
How it was run: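 Reporter read-out: fluorescence intensity following 2 h room-temperature LiveBLAzer B/G FRET substrate loading. Prior step: GR-bla HeLa cells held 4 h, then treated 18 h at 37 C.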
% is set by controls: 0 for no effect and ±100 for the full control effect.

CC(C)(C)OC=O
inactive: outcome [1] | outcome [2] | outcome [3] | outcome [4] | outcome [5] | outcome [6] | outcome [7] | outcome [8] | outcome [9] | outcome [10] | Potency [11] | Potency [12] | Potency [13] | outcome [14] | outcome [15]

CNCCc1ccccn1
inactive: fluorescence, % of fluorescein [1] -0.0419% [at 18.6 µM] | fluorescence, % of fluorescent control [2] 0.0128% [at 18.6 µM] | activity change [3] -0.037% [at 18.6 µM] | fluorescence, % of fluorescent control [4] -0.0269% [at 18.6 µM] | fluorescence, % of Rose Bengal [5] 0.0243% [at 18.6 µM] | fluorescence, % of fluorescent control [6] 0.0418% [at 18.6 µM] | fluorescence, % of fluorescein control [7] -0.0162% [at 18.6 µM] | fluorescence, % of fluorescent control [8] 0.114% [at 18.6 µM] | outcome [9] | outcome [10] | Potency [11] | Potency [13] | outcome [14] | outcome [15]

CC(C)=CCC/C(C)=C\C#N
inactive: outcome [1] | outcome [2] | outcome [3] | outcome [4] | outcome [5] | outcome [6] | outcome [7] | outcome [8] | Potency [16] | Potency [11] | Potency [13] | outcome [14] | outcome [15]

CCCCCCCCCCCCCCCC(=O)OC
inactive: fluorescence, % of fluorescein [1] -0.0119% [at 18.6 µM] | fluorescence, % of fluorescent control [2] -0.0484% [at 18.6 µM] | activity change [3] -0.0305% [at 18.6 µM] | fluorescence, % of fluorescent control [4] -0.033% [at 18.6 µM] | fluorescence, % of Rose Bengal [5] 0.0231% [at 18.6 µM] | fluorescence, % of fluorescent control [6] -0.0427% [at 18.6 µM] | fluorescence, % of fluorescein control [7] -0.0231% [at 18.6 µM] | fluorescence, % of fluorescent control [8] 0.0931% [at 18.6 µM] | outcome [9] | outcome [10] | Potency [12] | Potency [13] | outcome [14] | outcome [15]

CC(O)CCCCn1c(=O)c2c(ncn2C)n(C)c1=O (stereo unspecified)
inactive: outcome [1] | outcome [2] | outcome [3] | outcome [4] | outcome [5] | outcome [6] | outcome [7] | outcome [8] | outcome [10] | Potency [11] | Potency [12] | Potency [13] | outcome [14] | outcome [15]

COc1ccc2cc(CCC(C)=O)ccc2c1
inactive: fluorescence, % of fluorescein [1] -0.0683% [at 18.6 µM] | fluorescence, % of fluorescent control [2] -0.26% [at 18.6 µM] | activity change [3] -0.0416% [at 18.6 µM] | fluorescence, % of fluorescent control [4] 0.474% [at 18.6 µM] | fluorescence, % of Rose Bengal [5] -0.0935% [at 18.6 µM] | fluorescence, % of fluorescent control [6] 0.0413% [at 18.6 µM] | fluorescence, % of fluorescein control [7] -0.0938% [at 18.6 µM] | fluorescence, % of fluorescent control [8] 0.0207% [at 18.6 µM] | Potency [16] | Potency [13] | outcome [14] | outcome [15]

COc1ccc(Cl)cc1C
inactive: outcome [1] | outcome [2] | outcome [3] | outcome [4] | outcome [5] | outcome [6] | outcome [7] | outcome [8] | outcome [9] | Potency [11] | Potency [12] | Potency [13] | outcome [14] | outcome [15]
